Results: PubChem BioAssay AID1159580 (chemical genetic matrix, 2015)
About 2,000 (36%) of roughly 5,500 compounds were called active. Inconclusive results (about 18%) are left out. Cut-off read from the data, not from the text of the source: active = normalized growth mostly below about 0.91 (no sharp cut-off); inconclusive = no clear call, values can overlap the other calls; inactive = mostly above about 0.92. This is one part of the list.

Experiment: chemical genetic growth profiling, strain panel (AID 1159580);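 note: tested at 20 µM; growth read once vehicle control cultures reached saturation at 30 °C; 1 = growth at the plate median or of vehicle wells; lower values mean less growth of the strain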
Details: growth OD

Measured: normalized growth

CCOC(N)=O
inactive: S. cerevisiae deletion strains, locus YJR075W, strain HOC1, hits give low values 1.01 | S. cerevisiae deletion strains, locus YKL009W, strain mrt4, hits give low values 1.02 | S. cerevisiae deletion strains, locus YKL068W, hits give low values 1.01 | S. cerevisiae deletion strains, locus YKL085W, strain MDH1 (second series), hits give low values 1 | S. cerevisiae deletion strains, locus YKL085W, strain MDH1, hits give low values 1 | S. cerevisiae deletion strains, locus YKL160W, strain elf1, hits give low values 0.994 | S. cerevisiae deletion strains, locus YKL190W, strain CNB1, hits give low values 1 | S. cerevisiae deletion strains, locus YKR001C, strain vps1, hits give low values 1.01 | S. cerevisiae deletion strains, locus YKR026C, strain gcn3, hits give low values 0.992 | S. cerevisiae deletion strains, locus YKR091W, strain srl3, hits give low values 0.992 | S. cerevisiae deletion strains, locus YLL001W, strain dnm1, hits give low values 1.01 | S. cerevisiae deletion strains, locus YLL026W, hits give low values 0.998 | S. cerevisiae deletion strains, locus YLL041C, strain sdh2, hits give low values 0.995 | S. cerevisiae deletion strains, locus YLR027C, strain aat2, hits give low values 0.996 | S. cerevisiae deletion strains, locus YLR039C, strain RIC1, hits give low values 1.01 | S. cerevisiae deletion strains, locus YLR058C, strain SHM2, hits give low values 1 | S. cerevisiae deletion strains, locus YLR102C, strain apc9, hits give low values 1.02 | S. cerevisiae deletion strains, locus YLR113W, strain HOG1, hits give low values 0.989 | S. cerevisiae deletion strains, locus YLR221C, strain rsa3, hits give low values 0.992 | S. cerevisiae deletion strains, locus YLR258W, strain gsy2, hits give low values 0.99 | S. cerevisiae deletion strains, locus YLR262C, strain YPT6 (second series), hits give low values 0.998 | S. cerevisiae deletion strains, locus YLR262C, strain YPT6, hits give low values 0.977 | S. cerevisiae deletion strains, locus YLR268W, strain sec22, hits give low values 1 | S. cerevisiae deletion strains, locus YLR320W, strain mms22, hits give low values 0.988 | S. cerevisiae deletion strains, locus YLR330W, strain CHS5, hits give low values 1.01 | S. cerevisiae deletion strains, locus YLR342W, strain FKS1 (second series), hits give low values 1.04 | S. cerevisiae deletion strains, locus YLR342W, strain FKS1, hits give low values 0.987 | S. cerevisiae deletion strains, locus YLR357W, strain rsc2, hits give low values 0.97 | S. cerevisiae deletion strains, locus YLR370C, strain arc18, hits give low values 0.995 | S. cerevisiae deletion strains, locus YLR371W, strain rom2, hits give low values 1.02 | S. cerevisiae deletion strains, locus YLR384C, strain iki3, hits give low values 0.999 | S. cerevisiae deletion strains, locus YLR418C, strain cdc73, hits give low values 0.996 | S. cerevisiae deletion strains, locus YML016C, strain PPZ1, hits give low values 0.997 | S. cerevisiae deletion strains, locus YML032C, strain rad52, hits give low values 1.02 | S. cerevisiae deletion strains, locus YML120C, strain ndi1, hits give low values 1.02 | S. cerevisiae deletion strains, locus YML124C, strain tub3, hits give low values 0.995 | S. cerevisiae deletion strains, locus YMR058W, strain fet3, hits give low values 1 | S. cerevisiae deletion strains, locus YMR078C, strain ctf18, hits give low values 1.01 | S. cerevisiae deletion strains, locus YMR125W, strain sto1, hits give low values 0.986 | S. cerevisiae deletion strains, locus YMR129W, hits give low values 1 | S. cerevisiae deletion strains, locus YMR205C, strain PFK2, hits give low values 0.982 | S. cerevisiae deletion strains, locus YMR223W, strain ubp8, hits give low values 1.02 | S. cerevisiae deletion strains, locus YMR231W, strain pep5, hits give low values 0.995 | S. cerevisiae deletion strains, locus YMR263W, strain SAP30, hits give low values 0.998 | S. cerevisiae deletion strains, locus YMR307W, strain GAS1, hits give low values 1.02 | S. cerevisiae deletion strains, locus YNL067W, strain RPL9B, hits give low values 0.999 | S. cerevisiae deletion strains, locus YNL071W, strain lat1, hits give low values 1.01 | S. cerevisiae deletion strains, locus YNL128W, strain TEP1, hits give low values 1.01 | S. cerevisiae deletion strains, locus YNL153C, strain GIM3, hits give low values 0.995 | S. cerevisiae deletion strains, locus YNL183C, strain NPR1, hits give low values 0.925 | S. cerevisiae deletion strains, locus YNL209W, strain ssb2, hits give low values 1 | S. cerevisiae deletion strains, locus YNL233W, strain BNI4, hits give low values 1 | S. cerevisiae deletion strains, locus YNL248C, strain rpa49, hits give low values 1 | S. cerevisiae deletion strains, locus YNL250W, strain rad50, hits give low values 1.02 | S. cerevisiae deletion strains, locus YNL271C, strain bni1, hits give low values 1.02 | S. cerevisiae deletion strains, locus YNL298W, strain CLA4, hits give low values 1.02 | S. cerevisiae deletion strains, locus YNL307C, strain MCK1, hits give low values 1.01 | S. cerevisiae deletion strains, locus YNL322C, strain KRE1 (second series), hits give low values 0.994 | S. cerevisiae deletion strains, locus YNL322C, strain KRE1, hits give low values 1 | S. cerevisiae deletion strains, locus YNR049C, strain mso1, hits give low values 1.01 | S. cerevisiae deletion strains, locus YNR052C, strain pop2, hits give low values 1.01 | S. cerevisiae deletion strains, locus YOL006C, strain TOP1, hits give low values 1 | S. cerevisiae deletion strains, locus YOL012C, strain htz1 1.41 | S. cerevisiae deletion strains, locus YOL147C, strain pex11, hits give low values 1.01 | S. cerevisiae deletion strains, locus YOR001W, strain rrp6, hits give low values 0.994 | S. cerevisiae deletion strains, locus YOR061W, strain CKA2, hits give low values 1 | S. cerevisiae deletion strains, locus YOR069W, strain VPS5, hits give low values 1 | S. cerevisiae deletion strains, locus YOR070C, strain gyp1, hits give low values 0.991 | S. cerevisiae deletion strains, locus YOR080W, strain dia2, hits give low values 0.994 | S. cerevisiae deletion strains, locus YOR083W, strain WHI5, hits give low values 1 | S. cerevisiae deletion strains, locus YOR106W, strain vam3, hits give low values 0.998 | S. cerevisiae deletion strains, locus YOR136W, strain idh2, hits give low values 1.01 | S. cerevisiae deletion strains, locus YOR144C, strain elg1, hits give low values 1.01 | S. cerevisiae deletion strains, locus YOR184W, strain ser1, hits give low values 1.01 | S. cerevisiae deletion strains, locus YOR231W, strain MKK1, hits give low values 1 | S. cerevisiae deletion strains, locus YOR265W, strain rbl2, hits give low values 0.986 | S. cerevisiae deletion strains, locus YOR270C, strain vph1, hits give low values 1 | S. cerevisiae deletion strains, locus YOR290C, strain snf2, hits give low values 0.997 | S. cerevisiae deletion strains, locus YOR316C, strain cot1, hits give low values 1.02 | S. cerevisiae deletion strains, locus YPL051W, strain arl3, hits give low values 1 | S. cerevisiae deletion strains, locus YPL055C, strain LGE1, hits give low values 0.976 | S. cerevisiae deletion strains, locus YPL078C, strain atp4, hits give low values 0.989 | S. cerevisiae deletion strains, locus YPL106C, strain sse1, hits give low values 0.969 | S. cerevisiae deletion strains, locus YPL240C, strain hsp82, hits give low values 0.995 | S. cerevisiae deletion strains, locus YPL241C, strain CIN2, hits give low values 0.992 | S. cerevisiae deletion strains, locus YPL256C, strain CLN2, hits give low values 0.987 | S. cerevisiae deletion strains, locus YPR119W, strain clb2, hits give low values 1.01 | S. cerevisiae deletion strains, locus YPR141C, strain kar3, hits give low values 1.01 | S. cerevisiae deletion strains, locus YPR163C, strain tif3, hits give low values 1.01 | S. cerevisiae deletion strains, locus YPR167C, strain met16, hits give low values 1.01 | S. cerevisiae deletion strains, strain wtn01, hits give low values 1 | S. cerevisiae strains, strain wild type, hits give low values 1.01
